# JMJD2A Tudor: JMJD2A Tudor domain (human) inhibition | O75164 | AlphaScreen JMJD2A-Tudor / H3K4me3 peptide binding | Potency, µM (series often up to 114 µM), without a hit: at the highest dose activity change, negative = inhibition, hits mostly inhibitors | 390,000 compounds, 4.4% hits; note: potency is the fitted concentration of half-maximal effect; % is set by controls: 0 for no effect and ±100 for the full control effect; nearly all actives have a fitted effect of over 50% in size
# BAZ2B block: blocks human BAZ2B; AlphaScreen BAZ2B-H3K14Ac peptide displacement; Potency, µM (doses to about 114 µM), inactives show top-dose activity change, negative = inhibition, hits mostly inhibitors; 360,000 compounds, 4.4% hits; Q9UIF8; note: potency is the fitted concentration of half-maximal effect; % is set by controls: 0 for no effect and ±100 for the full control effect; nearly all actives have a fitted effect of over 60% in size
#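 AlphaScreen displacement: compounds (up to 110uM) incubated 30 min at room temperature with a preformed 50 nM BAZ2B/50 nM biotinylated H3K14Ac peptide complex in PBS pH 7.4 with Tween-20. Donor and acceptor beads at 10 ug/mL final added, 20 min light-protected before reading.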
# G9a inh: inhibitors of human histone lysine methyltransferase G9a. Q96KQ7. G9a H3K9 monomethylation, AlphaScreen, 2 h. Potency, µM (titrated, usually from 102 µM), inactives show at the top dose activity, negative = inhibition, actives largely listed as inhibitors. 350,000 compounds, 8.8% hits; note: potency is the fitted concentration of half-maximal effect; % is set by controls: 0 for no effect and ±100 for the full control effect; nearly all actives have a fitted effect of over 75% in size
#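 AlphaScreen read-out: biotin-H3K9 peptide (500 nM) methylation by 20 nM enzyme with 20 uM SAM, 2 h at room temperature after 15 min compound preincubation; anti-monomethyl H3K9 antibody plus donor/acceptor beads, 10 min dark.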
# Six1-Eya2 inh: blocks human Six1 binding to Eya2 | Q15475+O00167 | AlphaScreen GST-Six1/His-Eya2 binding, biochemical; stronger effect = lower value | activity change, % (test concentration not listed) | 360,000 compounds, 0.56% hits; in the data active = activity change below about -65%; inconclusive = mostly about -30% to -63%; note: % is set by controls: 0 for no effect and ±100 for the full control effect
#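 Six1/Eya2 binding was read as AlphaScreen signal after compounds were pinned into GST-Six1 plus His-tagged Eya2 (5X stock 250/500 nM) in pH 8.0 Tris/NaCl/TCEP buffer, beads added, then incubated 1 h, 37 C, dark.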
# CtBP-E1A inh: inhibitors of CtBP/E1A interaction | AID 651724 | 340,000 compounds, 0.49% hits | activity change, % (test concentration not listed) | AlphaScreen GST-E1A/His-CtBP binding, 1536-well; stronger effect = lower value; in the data active = activity change below about -65%; inconclusive = mostly about -30% to -63%; note: % is set by controls: 0 for no effect and ±100 for the full control effect
#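 Steps: dispense buffer (Tris pH 8.0, NaCl 300 mM, TCEP 1 mM, BSA, Tween 20); add 5X protein mix (GST-E1A, His-CtBP, 125 nM each); pin 23 nL compound; 2 h at 37 °C, dark; add 5X beads (50 ug/mL); 1 h; read.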
# HP1b binding inh: HP1-beta chromodomain-methylated histone interaction inhibition; Potency, µM (doses to about 114 µM), for the others: at the highest dose activity change, negative = inhibition, actives largely listed as inhibitors; AlphaScreen HP1-beta / biotin-H3K9me3 peptide binding; 390,000 compounds, 0.56% hits; P83916; note: potency is the fitted concentration of half-maximal effect; nearly all actives have a fitted effect of over 70% in size
#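 Compound inhibition of the preformed complex between 50 nM HP1-beta and 50 nM biotinylated H3K9me3 peptide was read by AlphaScreen. Buffer was PBS pH 7.4 with 0.01% Tween-20. Incubations ran 30 min at room temperature, with 10 ug/mL donor/acceptor beads.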
# * marks the source's active call; other numbers are inactive results; ? = inconclusive; · = no result shown; ! = not active in a repeat; [ ] = dose if it differs, or a comment. A selection: hits, their analogues and other compounds. The true share with any hit is near 10%. Unless noted, calls come from the whole dose curve; as a rule, active = well fitted inhibition curve with a large enough effect; inconclusive = small, poorly fitted or top-dose-only effect; inactive = no such curve, though single readings can be large or run the other way.
SMILES,JMJD2A Tudor,BAZ2B block,G9a inh,Six1-Eya2 inh,CtBP-E1A inh,HP1b binding inh
COc1ccc(NC(=O)CC2Oc3ccc(C)cc3NC2=O)cc1Cl (stereo not drawn),-7%,-28%,-14%[59 µM],·,·,10%
O=C(NCCCN1CCN(c2ccc(F)cc2)CC1)Nc1ccccc1Cl,-20%,?,?,·,·,6%
COc1cccc(CNCC(=O)Nc2ccc(N3CCOCC3)cc2)c1,25µM*,50µM*,3.5µM*,7,5,?
O=C(CCS(=O)(=O)c1cccc2nsnc12)NC1CCCCCC1,-11%,-1%[57.1 µM],40µM*,3,1,14%
O=c1[nH]c2ccccc2c2nc(-c3cccc(S(=O)(=O)N4CCCC4)c3)nn12,-15%,-11%,12%[12.7 µM],-85*,-81*,10%
Cc1cc2nc(-c3cccc(NC(=O)COc4ccc(C(C)C)cc4)c3)oc2cc1C,-12%,-17%,-1%[59 µM],·,·,28%
CCCc1ccc(C2Sc3ccccc3NC3=C2C(=O)c2ccccc23)cc1 (stereo not drawn),16µM*,10µM*,7.9µM*,·,·,?
O=C(NC(=S)Nc1ccc(F)c([N+](=O)[O-])c1)c1ccccc1F,-9%,-34%,45µM*,-8,3,25%
O=C(O)c1ccc(N/N=C/c2ccc3nccnc3c2)cc1,-16%,-22%,50µM*,-25,-11,14%
CN(Cc1ccccc1)C1=CC(=[N+]2CCCC2)CC(C)(C)C1,8.9µM*,3%,?,15,-16,?
CCCN(CCC)C(=O)Cn1c(=O)n(-c2ccc(CC)cc2)c(=O)c2ccc(C(=O)NCCc3ccccc3)cc21,4%,·,6%[59 µM],·,·,26%
Cn1cc(S(=O)(=O)N2CCOCC2)cc1C(=O)Nc1cccc(C#N)c1,-8%,-1%,12%[59 µM],·,·,25%[57 µM]
O=C(NCc1n[nH]c(=S)n1-c1ccc(F)cc1)c1ccc(S(=O)(=O)N2CCCC2)cc1,28µM*,-3%,?,5,4,19%
O=C1NN(c2cccc(Br)c2)C(=O)/C1=C/c1cccs1,?,?,?,16,10,7%
Cc1cc(C)c2c(=O)cc(C(=O)Nc3ccc(S(=O)(=O)Nc4onc(C)c4C)cc3)oc2c1,-35%,?,-40%[59 µM],·,·,-5%
CN(C)c1ccc2nc3c(=O)[nH]c(=O)nc-3n(CC(O)C(O)C(O)CO)c2c1 (stereo not drawn),-30%,40µM*,50µM*,-20,·,?
CCOC(=O)c1cc(-c2ccccc2)n(-c2cccc(C(=O)Nc3cccc(SC)c3)c2)c1C,-32%,-22%,-28%[59 µM],·,·,19%
CCc1cc(C(c2ccc(OC)c(OC)c2)N2CCOCC2)c(NC(=O)c2ccccc2)s1 (stereo not drawn),50µM*,35µM*,32µM*,-4,5,?
O=C(Nc1cccnc1)c1ccc(N2CCOCC2)c([N+](=O)[O-])c1,-20%,-33%,12%[59 µM],-7,-5,34%
Cc1[nH]c(=O)c(C#N)c2c1COC(C)(C)C2,1%,-11%,1%,-16,-26,24%
CCC(C)NC(=O)c1nn(-c2ccc(C)cc2)nc1CO (stereo not drawn),-20%,3%,6%[59 µM],·,·,9%
CCOC(=O)CN1CC23C=CC(O2)C(C(=O)NCc2cccs2)C3C1=O (stereo not drawn),6%,-1%,10%,3,2,40%
COc1ccccc1C(=O)NCC(c1ccc(N(C)C)cc1)N1CCc2ccccc21 (stereo not drawn),11µM*,10µM*,14µM*,·,·,11µM*
CCOC(=O)c1c(NC(=O)Cc2coc3cc(C)cc(C)c23)sc2c1CCC2,-18%,-8%,-32%[59 µM],·,·,18%
CCC(C(=O)Nc1cc(F)ccc1F)n1nc(-c2cc(C)ccc2C)ccc1=O (stereo not drawn),-18%,1%,2%[59 µM],·,·,21%
SMILES,JMJD2A Tudor,BAZ2B block,G9a inh,Six1-Eya2 inh,CtBP-E1A inh,HP1b binding inh
CCC(=O)N1CCc2cc(CNC(=O)Nc3cc(C)ccc3C)ccc21,-8%,-6%,-17%[59 µM],·,·,22%[57 µM]
Cc1cccc(C)c1OCCCCN1CCNCC1,6.3µM*,?,25µM*,-2,-1,-9%
O=C(CSc1nccn1Cc1ccccc1)Nc1ccc2c(c1)OCCO2,-33%,?,-7%[59 µM],·,·,-2%[57 µM]
CC(=O)c1cccc(NC(=S)N2CCN(S(=O)(=O)c3ccc(F)cc3)CC2)c1,-3%,-13%,28µM*,-11,0,14%[57 µM]
CCOc1ccccc1CNc1nc2nc(C)c(CC(=O)OC)c(=O)n2[nH]1,-17%,?,-26%[59 µM],·,·,11%
CC(Nc1ccc(F)cc1)=[N+](C)CCNS(=O)(=O)c1ccc(Cl)cc1,20µM*,50µM*,22µM*,-10,0,?
NC(CCc1ccccc1)c1csc(Nc2cnccn2)n1 (stereo not drawn),·,·,·,?,-67*,·
CCc1nn2c(=O)cc(COC(=O)C3CCCCC3)nc2s1,-5%,-5%,10%[59 µM],·,·,10%
Cc1c(CNC2CCCCC2)c(C(=O)O)c(C)n1Cc1ccccc1F,-10%,-10%,-3%[59 µM],·,·,12%
O=C(O)C1C2C=CC(C2)C1C(=O)N1CCc2ccccc21 (stereo not drawn),-16%,5%,0%[12.7 µM],2,3,20%
CN(C(=S)NCCN1CCOCC1)C(c1ccccc1)c1ccccc1,10µM*,50µM*,20µM*,2,·,?
O=c1oc2cc(OCc3ccc([N+](=O)[O-])cc3)ccc2c2c1CCCC2,3%,-7%,9%[59 µM],0,3,41%
COC(=O)c1cc(=O)n(Cc2cccs2)c(=Nc2ccc(F)cc2)s1,-26%,?,·,1,1,-16%
O=C(O)c1cc(=O)c2ccccc2[nH]1,?,?,10µM*!,-9,-12,13%
CCSC(=Nc1ccccc1)C1=C(O)COC1=O,-34%,?,35µM*,2,5,38%
CN(Cc1c(F)cccc1Cl)C(=O)CCc1c[nH]c2ccccc12,?,71µM*,?,4,2,-17%
CCN1CCC(N(Cc2ccc3c(c2)OCO3)C(=O)Nc2cc(Cl)ccc2C(=O)OC)CC1,-27%,-26%,0%[59 µM],·,·,-2%
CCN(CC)c1ccc(NC(=S)NCC2CCCO2)cc1 (stereo not drawn),?,45µM*,?,-27,-9,?
COc1ccc(NC(=O)CC2C(=O)N(c3ccccc3)C(=O)N2Cc2cccnc2)cc1 (stereo not drawn),14%,0%,?,·,·,45%
COC(=O)c1cc(=O)n(Cc2ccco2)c(=Nc2ccc(F)c(Cl)c2)s1,?,?,35µM*,-8,-4,-21%
Cc1ccc(C2(C(F)(F)F)NC(=O)N3N=C4CCCCCN4C3=C2C#N)cc1 (stereo not drawn),-12%,-1%,-25%,1,-1,27%

# From PubChem BioAssay
